High-throughput results: PubChem BioAssay, Sanford-Burnham Center for Chemical Genomics
PfGluPho inh = PfG6PD enzyme inhibitors, primary screen, biochemical, fluorescence intensity, uHTS | 0.78% of 350,000 active | inhibition, % at 20 µM | glucose-6-phosphate dehydrogenase-6-phosphogluconolactonase (Plasmodium falciparum 3D7) | PfGluPho enzyme, NADPH resazurin-diaphorase fluorescence;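 active = inhibition reaching at least a set limit at 20 µM in the primary screen, cut at about 59% in these data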;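 also: 0% = DMSO wells with substrate and 100% = DMSO wells lacking glucose-6-phosphate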
A3A deaminase = APOBEC3A ssDNA deaminase inhibitors, primary screen, selectivity assay for APOBEC3G inhibitor project, biochemical, FAM/TAMRA oligo cleavage fluorescence | recombinant A3A, FAM/TAMRA ssDNA deamination fluorescence | inhibition, % at 20 µM | 0.41% of 330,000 active;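 active = at least 40% inhibition at 20 µM here, with at most 30% in a related deaminase screen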;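 also: plate controls were A3A with DMSO for no effect and wells lacking A3A enzyme for full effect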
Target sequence (P31941 whole entry, looked up): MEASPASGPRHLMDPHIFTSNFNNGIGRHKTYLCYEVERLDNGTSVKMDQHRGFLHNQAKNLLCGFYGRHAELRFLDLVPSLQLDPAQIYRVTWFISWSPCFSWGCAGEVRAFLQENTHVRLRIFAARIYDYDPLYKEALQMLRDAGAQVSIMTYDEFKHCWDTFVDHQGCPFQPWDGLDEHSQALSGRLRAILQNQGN
TAG inh = inhibitors of triacylglycerol accumulation, primary screen, cell-based, uHTS, fluorescence, H9c2. H9c2 cells, Nile Red lipid (TAG) fluorescence; cells loaded with 200 µM oleic acid. inhibition, % at 12.5 µM. 0.66% of 230,000 active. AID 651582, 2012;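 active = pattern-corrected inhibition of lipid staining of at least 50% with the nuclear-stain viability signal not falling by more than 50%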;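 also: 0% = DMSO wells and 100% = triacsin C control wells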
A3G deaminase = APOBEC3G DNA deaminase inhibitors, primary screen, biochemical, fluorescence, single-stranded DNA substrate, uHTS. recombinant A3G, ssDNA deamination FAM/TAMRA fluorescence. AID 493012, 2011. DNA dC->dU-editing enzyme APOBEC-3G (Homo sapiens), Q9HC16. inhibition, % at 20 µM. 0.28% of 330,000 active;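 active = inhibition of at least 40% at 20 µM, with no more than 30% in the related APOBEC3A deaminase screen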;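 also: plate controls were DMSO wells with A3G for no effect and wells lacking A3G enzyme for full effect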
NadD block = inhibitors of S. aureus NadD, primary screen, biochemical, colorimetric, uHTS; 0.78% of 360,000 active; purified NadD enzyme, colorimetric absorbance read-out; inhibition, % at 20 µM; Nicotinate-nucleotide adenylyltransferase NadD (Staphylococcus aureus N315); in the data active = inhibition above about 26%
H9c2 protect = cardioprotection against H2O2-induced cell death, primary screen, uHTS, H9c2 cells, ATPLite luminescence; protection from H2O2 cell death, % at 20 µM; H9c2 cardiomyocytes, H2O2 injury protection, 2 h; 0.63% of 360,000 active;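 active = compounds giving at least 50% protection of heart cells from peroxide-induced death in the single-dose screen, raw or plate-pattern-corrected value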;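 also: 0% = DMSO wells with peroxide and 100% = DMSO wells without peroxide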
APOBEC3G confirm = APOBEC3G deaminase inhibitor retest, confirmation, biochemical, fluorescence, single-stranded DNA substrate, single concentration. 72% of 890 active. inhibition, % at 20 µM. shares compounds with A3G deaminase. recombinant A3G ssDNA deaminase, UDG/FAM-TAMRA fluorescence. AID 493152, 2011;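 active = inhibition reaching a set limit in any replicate at 20 µM, the limit being 80% of the first screen's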
UDG ctr A3G = E. coli UDG inhibitors, confirmation, counter-screen for APOBEC3G inhibitor project, biochemical, single concentration, fluorescence, FAM/TAMRA oligo; inhibition, % at 20 µM; 710 tested, under 10 active; UDG counterscreen; shares compounds with A3G deaminase;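 active = compounds giving 40% or more inhibition at 20 µM in any one of the three replicates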;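 also: plate controls were DMSO wells with UDG and oligo for no effect and DMSO wells lacking both for full effect; inhibitors lower the FAM signal released by uracil excision and alkaline cleavage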
Target sequence (P12295 whole entry, looked up): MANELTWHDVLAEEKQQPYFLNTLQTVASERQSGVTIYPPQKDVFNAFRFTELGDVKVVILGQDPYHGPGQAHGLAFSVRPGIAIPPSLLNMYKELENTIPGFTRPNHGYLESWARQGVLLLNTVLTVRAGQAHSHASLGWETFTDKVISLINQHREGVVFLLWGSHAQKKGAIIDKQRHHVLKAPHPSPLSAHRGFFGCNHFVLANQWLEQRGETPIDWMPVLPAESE
PfG6PD confirm = PfG6PD inhibitors, hit retest, confirmation, biochemical, fluorescence intensity, single concentration | AID 504753, 2011 | inhibition, % at 20 µM | 34% of 2,400 active | recombinant PfGluPho, NADPH-diaphorase-resazurin fluorescence | shares compounds with PfGluPho inh;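 active = inhibition of at least 50% at 20 µM in any single replicate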;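 also: 0% = DMSO with substrate and 100% = DMSO lacking glucose-6-phosphate substrate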
Diaph ctr 10uM = diaphorase inhibitors and chemical oxidizers, confirmation, counter-screen for P. falciparum G6PD inhibitor project, biochemical, fluorescence intensity, 10 µM NADPH. shares compounds with PfGluPho inh. diaphorase-coupled resazurin reduction, NADPH 10 uM. 39% of 820 active. inhibition, % at 20 µM;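 active = average inhibition reaching 50% or more with the compound at 20 µM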;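 also: resorufin red fluorescence formed as diaphorase reduces resazurin using NADPH; 0% = DMSO with enzyme and 100% = DMSO without enzyme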
Diaph ctr 30uM = diaphorase inhibitors and chemical oxidizers, confirmation, counter-screen for P. falciparum G6PD inhibitor project, biochemical, fluorescence intensity, 30 µM NADPH; shares compounds with PfGluPho inh; Diaphorase/resazurin coupled assay, resorufin fluorescence; inhibition, % at 20 µM; 29% of 820 active; AID 504863, 2011;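 active = inhibition averaging 50% or more, tested at 20 µM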;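 also: 0% = DMSO with enzyme and 100% = DMSO wells lacking diaphorase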
An asterisk follows results filed as active; . = no result shown. In the library only some 2.9% were active in any assay of this set; here they are far more common.

SMILES | PfGluPho inh | A3A deaminase | TAG inh | A3G deaminase | NadD block | H9c2 protect | APOBEC3G confirm | UDG ctr A3G | PfG6PD confirm | others
O=C(O)c1ccccc1NS(=O)(=O)c1cccc(-n2sc3ccccc3c2=O)c1 | 110* | 6 | . | 78* | 9 | 64* | 87* | -2 | 105* | Diaph ctr 10uM=-12;Diaph ctr 30uM=-24
CCCNC(=O)Cn1sc2nc(C)cc(C)c2c1=O | 81* | -11 | 19 | 60* | -12 | -32 | 77* | 0 | 68* | Diaph ctr 10uM=-32;Diaph ctr 30uM=-23
CCOC(=O)c1cc(C)[nH]c(=S)c1C#N | 74* | -3 | -5 | 63* | 5 | 2 | 82* | 6 | 46
O=[N+]([O-])c1cc(-c2nc3nc4ccccc4nc3n2CCc2ccccc2)cc([N+](=O)[O-])c1 | -6 | -1 | . | -1 | 5 | -5 | . | . | .
Cc1cc(OCC(O)CN2CCc3ccccc3C2)ccc1Cl (stereo unspecified) | 3 | -1 | . | -3 | -10 | -4 | . | . | .
Cc1nn(-c2ccccc2)c2c1C(c1ccc(O)c(O)c1)N1C(=N2)C(Nc2ccccc2)=Nc2ccccc21 (stereo unspecified) | -13 | 5 | 13 | 8 | 18 | 26 | . | . | .
C[C@H](NC(N)=O)C(=O)Nc1ccc(N2CCOCC2)c(S(=O)(=O)Nc2ccc(Cl)cc2)c1 | 76* | -2 | -22 | 46* | 9 | 0 | 30* | 3 | 58* | Diaph ctr 10uM=2;Diaph ctr 30uM=-16
NC(=O)COC(=O)c1c2c(nc3ccccc13)CCC2 | 3 | 11 | 9 | 9 | 0 | -1 | . | . | .
CCC1(C)CC(C(N)=S)CCO1 (stereo unspecified) | 81* | 1 | 3 | 57* | 5 | 6 | 45* | 4 | 64* | Diaph ctr 10uM=-13;Diaph ctr 30uM=-15
CN1CCC(=C2c3ccccc3C(O)c3ccccc32)CC1 (stereo unspecified) | -2 | -3 | . | -8 | -16 | 5 | . | . | .
COc1ccc(OC)c(N=c2ssnc2Cl)c1 | 82* | 1 | 12 | 74* | 4 | -1 | 69* | -4 | 30
Cc1ccc(-c2cc(C(=O)N3CCN(c4ccc(F)cc4)CC3)c3ccccc3n2)o1 | 16 | 13 | -3 | -4 | 27 | -7 | . | . | .
C/C=C(/C)C(=O)Nc1cccc(C2=NOC3(C2)C[C@@H](C(N)=O)N(C(=O)[C@H]2CCC(=O)N2)C3)c1 (stereo partly specified) | 2 | 0 | 9 | 4 | 0 | -2 | . | . | .
CCN1C(=O)CS/C1=N\S(=O)(=O)c1ccc(Cl)cc1 | -10 | 6 | 3 | -10 | 0 | 3 | . | . | .
Cc1[nH]c(=S)c(C#N)c2c1CCCC2 | 81* | -5 | 0 | 50* | 11 | 0 | 83* | -2 | 38
COc1ccc(N2CCN(CCS(=O)(=O)c3cc(Cl)ccc3Cl)CC2)cc1 | 18 | -6 | -19 | -11 | -1 | -3 | . | . | .
Cc1nc2cc(-c3ccsc3-n3c(C)ccc3C)[nH]n2c(=O)c1Cl | 17 | 82 | 8 | 73 | 16 | -1 | . | . | .
CC(=O)Nc1ccc(S(=O)(=O)NNc2cccc(C)c2)cc1 | 76* | 3 | . | 61* | 10 | -4 | 62* | -3 | 45* | Diaph ctr 10uM=-10;Diaph ctr 30uM=4
Fc1cccc(-c2nnn3c2nc(Cl)c2ccccc23)c1 | 10 | . | 32 | . | 1 | 1 | . | . | .
S=C(c1ccc(-c2ccccc2Cl)o1)N1CCOCC1 | 62* | -2 | . | 61* | 2 | -14 | 55* | -7 | 42
COCCn1c(N)c(N(Cc2ccccc2)C(=O)c2ccc3ccccc3c2)c(=O)[nH]c1=O | -2 | 21 | -6 | -1 | -2 | 4 | . | . | .
Cc1cccc(OCC(=O)Nc2nc(-c3ccncc3)cs2)c1 | 9 | -1 | 13 | 7 | 4 | -1 | . | . | .
Cc1ccc(N=c2ssnc2Cl)cc1 | 91* | 5 | -22 | 73* | 15 | -20 | 75* | -3 | 43
COc1ccccc1-c1sc2ccccc2c1-c1ccccc1OC | 9 | -1 | -7 | -3 | -4 | -4 | . | . | .
COc1ccc(NC(=O)c2cccc3c2C(=O)c2ccc(-c4cnc(OC)nc4)cc2S3(=O)=O)cc1 | -9 | -1 | . | -3 | 4 | 0 | . | . | .
SMILES | PfGluPho inh | A3A deaminase | TAG inh | A3G deaminase | NadD block | H9c2 protect | APOBEC3G confirm | UDG ctr A3G | PfG6PD confirm | others
Cc1cc(Cl)ccc1N=c1ssnc1Cl | 79* | 2 | -17 | 61* | 28 | -32 | 62* | -4 | 29
CC1CC(C)CN(C(=O)c2cccc(N3C(=O)c4ccccc4C3=O)c2)C1 (stereo unspecified) | -15 | -1 | 12 | -5 | 0 | 4 | . | . | .
COc1ccc(OC)c(C(=O)c2coc3ccc(O)c(CN(C)C)c23)c1 | 19 | -2 | 9 | -4 | -7 | 2 | . | . | .
COc1ccc(N2C(=O)/C(=C/c3cccs3)NC2=S)cc1 | 79* | 1 | . | 60* | 6 | -4 | 39* | 4 | 64* | Diaph ctr 10uM=-16;Diaph ctr 30uM=-8
CC1Sc2ccc(C(=O)NCc3ccccn3)cc2NC1=O (stereo unspecified) | 60* | 3 | 21 | 55* | -7 | -16 | 33* | -3 | 15
CCN(CC)c1ccc(N=Cc2ccccc2[N+](=O)[O-])cc1 | 56 | 8 | . | -3 | -9 | -14 | . | . | .
COc1ccc(NC(=O)c2cccs2)cc1OC | -2 | 1 | . | -4 | -4 | 3 | . | . | .
COC(=O)C1=C(C(=O)OC)SC2(S1)C(C(=O)OC)=C(C(=O)OC)SC1=C2c2cc(C)ccc2NC1(C)C | 72* | 1 | -5 | 45* | 25 | -16 | 40* | -3 | 26
